“And” between values parts separate entries of the source, which are not always exact repeats. Identical values can stand only once. Inconclusive results are not listed. A structure can be active in one record and inactive in another. The source made the active and inactive calls. Calls come from the whole dose curve; as a rule, active = well fitted activation curve with a large enough effect in the signal ratio in the repeat runs (not every such curve was filed as active); inconclusive = weak or mixed curves, or effect the other way; inactive = no such curve, though single readings can be large or run the other way; the % refers to the signal ratio.
These molecules were tested against Peroxisome proliferator-activated receptor gamma (Homo sapiens) (UniProt P37231) (assay: qHTS assay to identify small molecule agonists of the peroxisome proliferator-activated receptor gamma (PPARg) signaling pathway (AID 743094)). Conditions: HEK293H PPARg-UAS-bla, beta-lactamase FRET ratio, 17 h; series mostly up to 57 µM; activation: at the top concentration.
Peroxisome proliferator-activated receptor gamma (Homo sapiens), sequence (P37231 whole entry, looked up): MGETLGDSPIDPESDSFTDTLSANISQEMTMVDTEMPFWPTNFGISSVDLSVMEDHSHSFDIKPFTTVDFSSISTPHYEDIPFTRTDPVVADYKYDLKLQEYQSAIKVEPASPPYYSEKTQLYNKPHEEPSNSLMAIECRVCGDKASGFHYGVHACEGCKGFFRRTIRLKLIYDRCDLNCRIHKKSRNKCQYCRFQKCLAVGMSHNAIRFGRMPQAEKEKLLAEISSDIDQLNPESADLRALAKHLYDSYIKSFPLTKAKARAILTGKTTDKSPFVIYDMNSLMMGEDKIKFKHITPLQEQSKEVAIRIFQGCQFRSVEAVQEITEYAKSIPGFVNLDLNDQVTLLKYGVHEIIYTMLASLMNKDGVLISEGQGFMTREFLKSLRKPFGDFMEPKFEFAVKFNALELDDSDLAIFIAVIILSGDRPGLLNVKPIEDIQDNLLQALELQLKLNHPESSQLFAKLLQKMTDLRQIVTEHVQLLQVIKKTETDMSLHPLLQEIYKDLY
How it was run: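 Agonist activity was taken from a beta-lactamase reporter (FRET substrate, 1 h at room temperature) in HEK293H cells carrying a PPARg UAS-bla construct. Compounds in DMSO were incubated 17 h at 37C after a 5 h cell pre-incubation.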
With c1ccc2c(c1)[nH]c1cnccc12 the “activation” value was 12.6% (inactive).
With CC(C)(C)c1cc([N+](=O)[O-])cc(C(C)(C)C)c1O the “activation” value was -7.82% (inactive).
With O=c1[nH]c2ccccc2n1C1CCN(CCCC(c2ccc(F)cc2)c2ccc(F)cc2)CC1 the “activation” value was 0.67% (inactive).
CC(C)(C)OO was tested, and the “activation” value was 0.26% (inactive).
In the case of BrCBr, the “activation” value was -0.913% [at 78.9 µM] (inactive).
In the case of COc1ccc(/C(=C/C(=O)N2CCOCC2)c2ccc(Cl)cc2)cc1OC, the “activation” value was 2.44% (inactive).
With BrC(Br)Br the “activation” value was -2.54% (inactive).
With N#CNC#N the “activation” value was 0.781% [at 78.9 µM] (inactive).
With COc1cc(N)c(Cl)cc1C(=O)NC1CN2CCC1CC2 (stereo not drawn) the “activation” value was 12.5% (inactive).
ClC(Cl)=C(c1ccc(Cl)cc1)c1ccc(Cl)cc1 was tested, and the Potency was “inactive”.
In the case of CC(C)OC(=S)S, the “activation” value was 6.22% (inactive).
For CCN, the “activation” value was -3.33% [at 78.9 µM] (inactive).
Fc1cccc(Cl)c1CCl was tested, and the “activation” value was 4.24% (inactive).
CCCCCCCCCCCCCN1CC(C)OC(C)C1 (stereo not drawn) was tested, and the “activation” value was 0.297% (inactive).
CC(C)CCCCCOC(=O)c1ccccc1C(=O)OCCCCCC(C)C was tested, and the “activation” value was 2.45% (inactive).
In the case of O=[N+]([O-])c1ccc(Oc2ccc(C(F)(F)F)cc2[N+](=O)[O-])cc1, the “activation” value was 5.5% (inactive).
CC(=O)Nc1ccc2c(c1)Cc1ccccc1-2 was tested, and the “activation” value was 3.39% [at 78.9 µM] (inactive).
CC(C)OS(C)(=O)=O was tested, and the “activation” value was -3.21% [at 78.9 µM] (inactive).
CCOC(=O)OC1=C(c2cc(C)ccc2C)C(=O)NC12CCC(OC)CC2 (stereo not drawn) was tested, and the “activation” value was 2.29% (inactive).
For FC(F)(F)c1cccc(C2=CCN(CCc3ccc4ccccc4c3)CC2)c1, the “activation” value was 2.63% (inactive).
For O=C1NCN(c2ccccc2)C12CCN(CC1COc3ccccc3O1)CC2 (stereo not drawn), the “activation” value was 0.665% (inactive).
COc1cccc(C(=O)CCN[C@@H](C)[C@H](O)c2ccccc2)c1 was tested, and the “activation” value was 1.28% (inactive).
With CCCCN(CCCC)C(=S)[S-].CCCCN(CCCC)C(=S)[S-].[Zn+2] the Potency was “inactive and 30.9 µM (active)”.

From PubChem BioAssay (Tox21)
% is set by controls: 0 for no effect and ±100 for the full control effect; potency is the fitted concentration of half-maximal effect.
